“And” between values parts separate entries of the source, which are not always exact repeats. Equal values may be shown once. The source made the active and inactive calls.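 The calls were made as follows, unless noted: active = inhibition at or above 50% relative to wild type and mutant plate controls; inactive = inhibition below 50%.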
Columns and labels:
[1] = inhibitors of TNFa-induced NFkB p65 translocation, primary screen, imaging, HUVEC, MLSMR starter and 10KST1 sets (AID 438;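 active = inhibition above 20% together with a positive visual image hit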;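 also: compound added about 3h40 before a 20 min TNFalpha stimulation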;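 as to inhibition: signal is the nuclear over cytoplasmic p65 intensity ratio per well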); conditions: HUVEC TNFa-induced p65 nuclear translocation; cell count: measured here: nuclei count (cytotoxicity indicator), at 2.08 µM; inhibition: at 2 µM, stronger effect = higher value, 0% TNFa-plus-vehicle, 100% no-TNFa wells
[2] = inhibitors of E-selectin induction by TNFa, primary screen, imaging, HUVEC, immunofluorescence, MLSMR starter and 10KST1 sets (AID 487;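 active = visually confirmed hit in the image check and inhibition above 20%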;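 as to inhibition: signal is fraction of cell area covered by stained E-selectin grains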;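 as to nuclei count: 100% = median nuclei count of all wells on the same plate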); conditions: HUVEC TNFalpha-induced E-selectin immunofluorescence imaging, at 2 µM; inhibition: stronger effect = higher value; nuclei count: measured here: cell number, toxicity
[3] = DUSP6 inhibitors restoring Erk phosphorylation by chemical complementation, primary imaging in DUSP6-transfected HeLa (AID 609;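 active = compounds giving at least 50% inhibition in the cell-based MKP-3 phosphatase rescue imaging test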;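 as to inhibition: phospho-Erk level distribution per well compared with pooled transfected vehicle control wells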); conditions: HeLa MKP-3 transfected, phospho-Erk imaging KS statistic, at 10 µM, cells stimulated with TPA for 15 min
[4] = target: Dual specificity protein phosphatase 6 (Homo sapiens) (UniProt Q16828); assay: as above; conditions: HeLa MKP-3 transfected, phospho-Erk imaging KS statistic; at 10 µM; stronger effect = higher value; cells stimulated with TPA for 15 min
Dual specificity protein phosphatase 6 (Homo sapiens), sequence (Q16828 whole entry, looked up): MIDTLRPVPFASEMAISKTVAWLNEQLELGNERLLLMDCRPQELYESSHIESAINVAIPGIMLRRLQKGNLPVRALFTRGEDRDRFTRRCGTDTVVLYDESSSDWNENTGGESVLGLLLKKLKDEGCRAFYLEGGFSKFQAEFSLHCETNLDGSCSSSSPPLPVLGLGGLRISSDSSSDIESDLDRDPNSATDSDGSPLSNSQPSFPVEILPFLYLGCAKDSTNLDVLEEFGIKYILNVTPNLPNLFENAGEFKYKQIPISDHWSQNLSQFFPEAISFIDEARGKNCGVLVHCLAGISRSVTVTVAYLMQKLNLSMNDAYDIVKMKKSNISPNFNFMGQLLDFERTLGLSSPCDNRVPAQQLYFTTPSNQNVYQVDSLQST

[5] = target: Voltage-gated potassium channel subunit beta-2 (Rattus norvegicus) (UniProt P62483); assay: KvBeta enzyme negative modulators, primary screen, biochemical, NADPH fluorescence (AID 622;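 active = fluorescence slope higher than the sample average by over 3 SD, cut at about -0.22 in these data, passing the limit was not always enough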;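 also: slope of raw intensity against log time taken from 70 to 1610 s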); conditions: recombinant KvBeta, 4-cyanobenzaldehyde reduction, at 10 µM, stronger effect = higher value
Voltage-gated potassium channel subunit beta-2 (Rattus norvegicus), sequence (P62483 whole entry, looked up): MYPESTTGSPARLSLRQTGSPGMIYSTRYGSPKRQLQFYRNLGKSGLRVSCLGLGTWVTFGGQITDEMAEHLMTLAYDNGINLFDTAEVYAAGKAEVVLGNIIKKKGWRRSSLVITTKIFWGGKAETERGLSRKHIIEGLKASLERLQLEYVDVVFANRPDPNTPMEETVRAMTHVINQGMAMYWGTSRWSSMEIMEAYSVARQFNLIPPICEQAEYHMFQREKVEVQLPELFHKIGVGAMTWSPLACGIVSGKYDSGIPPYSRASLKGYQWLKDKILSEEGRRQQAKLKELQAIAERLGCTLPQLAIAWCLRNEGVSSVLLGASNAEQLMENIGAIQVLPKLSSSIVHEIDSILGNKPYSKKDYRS

[6] = target: Voltage-gated potassium channel subunit beta-2 (Rattus norvegicus) (UniProt P62483); assay: KvBeta positive modulators, primary screen, biochemical, NADPH fluorescence (AID 623;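 active = NADPH fluorescence slope more negative than the mean of all samples by about 3 SD, 99.7% confidence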;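 also: fluorescence intensity change per second fitted from 20 to 320 s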); conditions: Recombinant KvBeta, NADPH fluorescence decrease slope, 10 min; at 10 µM; stronger effect = lower value
[7] = target: Alpha-2C adrenergic receptor (Homo sapiens) (UniProt P18825); assay: modulators of alpha2C/GIRK thallium flux, primary screen, cell-based, HEK293 alpha2C/GIRK1/2 (AID 624;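 active = fluorescence slope after compound addition differing from the mean of all screened samples at 99.7% confidence, in either direction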;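 also: slope of fluorescence ratio to pre-addition baseline per second over 15 to 24 s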); conditions: thallium flux BTC fluorescence, at 10 µM, actives lie on both sides
Alpha-2C adrenergic receptor (Homo sapiens), sequence (P18825 whole entry, looked up): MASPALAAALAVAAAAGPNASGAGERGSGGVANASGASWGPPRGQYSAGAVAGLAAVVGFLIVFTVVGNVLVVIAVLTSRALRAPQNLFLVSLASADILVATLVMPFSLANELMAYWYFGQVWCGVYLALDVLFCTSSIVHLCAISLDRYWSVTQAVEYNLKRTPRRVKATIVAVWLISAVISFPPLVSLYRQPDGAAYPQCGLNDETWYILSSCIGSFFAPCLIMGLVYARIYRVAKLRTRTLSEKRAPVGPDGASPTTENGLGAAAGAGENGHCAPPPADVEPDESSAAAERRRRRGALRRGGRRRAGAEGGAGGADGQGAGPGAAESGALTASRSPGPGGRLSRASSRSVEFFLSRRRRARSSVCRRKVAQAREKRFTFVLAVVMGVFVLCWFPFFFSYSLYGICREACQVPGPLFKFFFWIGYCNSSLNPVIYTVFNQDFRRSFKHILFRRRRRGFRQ

[8] = inhibitors of Chlamydomonas gravitaxis, primary screen, whole organism, Chlamydomonas reinhardtii, WT vs cilia-less mutant, absorbance, 96-well (AID 463189); conditions: OD600 absorbance, 2 days, at 10 µM, stronger effect = higher value;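 also: 0% = wild type cc124 cells in DMSO and 100% = ciliumless bld1 mutant cells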
[9] = inhibitors of larval lipid processing in zebrafish, primary screen, whole organism, PED6 fluorescence, gall bladder and intestine (AID 686;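 active = a full or partial loss of lipid-probe fluorescence in the fish gall bladder, intestine or both, judged by eye; inactive = no fluorescence loss, or compound toxic to the fish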;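 also: larvae 5 to 7 days old with five fish per well; signal comes from phospholipase A2 cleavage of quenched PED6 carried via bile; overnight exposure to compound and PED6 before scoring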); conditions: Zebrafish larvae PED6 lipid processing, fluorescence scoring; screened at 20 µM (by protocol)
[10] = inhibitors of Sendai virus-induced IRF3 signaling, primary screen, TLR/RLR signaling modifier project, cell-based, Sendai virus stimulus, luciferase, 10K MLSCN set (AID 602276;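 active = inhibition at or above 50% at 10 µM; inactive = inhibition below 50%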;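 also: firefly luciferase from ISG56 promoter only with Renilla not read in this screen; 0% = Sendai virus plus DMSO and 100% = medium plus DMSO without virus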); conditions: HEK293 RL24 IRF3 luciferase reporter, at 10 µM, stronger effect = higher value
[11] = inhibitors of poly I:C-induced TLR3 signaling, primary screen, cell-based, poly I:C stimulus, luciferase, 10K MLSCN set (AID 602277;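 active = inhibition of the reporter signal at or above 50%; inactive = inhibition below 50%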); conditions: HEK293-TLR3 RL24 IRF3 luciferase reporter, at 10 µM, stronger effect = higher value
[12] = measured here: cell density z-score
[13] = measured here: nuclear c-Myc green intensity z-score
[14] = measured here: nuclear pErk red intensity z-score, stronger effect = higher value

Structure (SMILES) | cell count [1] | inhibition [1] | inhibition [2] | nuclei count [2] | z-score [3, 12] | z-score [3, 13] | z-score [3, 14] | inhibition [4] | fluorescence slope [5] | NADPH fluorescence slope [6] | slope [7] | inhibition [8] | outcome [9] | inhibition [10] | inhibition [11]
CCCOC(=O)C1[C@H]2C(=O)N(Cc3ccco3)C[C@]23C=C[C@H]1O3 (some centres not stated) | 337 | -2.3% (inactive) | -90.3% (inactive) | 155% | -0.841 | 0.28 | -0.596 | -7.01% (inactive) | -0.424 (inactive) | -0.000134 (inactive) | 0.00455 (inactive) | 1.77% (inactive) | – | – | –
O=C(NCCCn1ccnc1)C(Cc1ccccc1)N1C(=O)c2ccccc2C1=O (configuration not stated) | 340 | -6.9% (inactive) | -73.9% (inactive) | 125% | 0.63 | -0.478 | -0.334 | 1.6e-07% (inactive) | -0.46 (inactive) | -0.000126 (inactive) | 0.00809 (inactive) | 3.02% (inactive) | – | – | –
Cc1ccc2cc(CN(C(=O)c3ccco3)c3ccccc3C)c(=O)[nH]c2c1 | 334 | 8.3% (inactive) | -73.2% (inactive) | 116% | 1.77 | -1.81 | -0.15 | 17.5% (inactive) | -0.477 (inactive) | 1.8e-05 (inactive) | 0.00844 (inactive) | 32.2% (inactive) | – | – | –
COc1ccccc1-c1cc(-c2cc(Cl)ccc2O)n[nH]1 | 259 | -13% (inactive) | -9.5% (inactive) | 129% | 1.7 | -0.531 | -0.306 | 7.01% (inactive) | -0.453 (inactive) | -1.7e-05 (inactive) | 0.0086 (inactive) | -19.8% (inactive) | – | – | –
CCCn1c(=O)[nH]c(=O)c2[nH]cnc21 | 615 | -1.8% (inactive) | -98.8% (inactive) | 137% | 2.73 | -1.33 | 0.0338 | 19% (inactive) | -0.494 (inactive) | -7.3e-05 (inactive) | 0.00482 (inactive) | 4.71% (inactive) and 14.1% (inactive) | inactive | 18.8% (inactive) | 33.6% (inactive)
CC1CCCCN1C(=O)C12CCC(C)(/C(=N/O)C1)C2(C)C (configuration not stated) | 333 | -6.9% (inactive) | -75.4% (inactive) | 141% | -1.18 | 2.22 | 1.3 | 5.26% (inactive) | -0.407 (inactive) | -0.000148 (inactive) | 0.00568 (inactive) | -7.07% (inactive) | – | – | –
CCN(CC)CCCN1C(=O)C(=O)/C(=C(/O)c2ccc(Cl)cc2)C1c1ccccn1 (configuration not stated) | 355 | 3.2% (inactive) | -70.8% (inactive) | 81.9% | -2.05 | -1.03 | 0.528 | -15.8% (inactive) | -0.442 (inactive) | -0.000153 (inactive) | 0.00491 (inactive) | 24.6% (inactive) | – | – | –
c1ccc(CN2CCN(c3nc(-c4ccccn4)nc4ccccc34)CC2)cc1 | 275 | -1.9% (inactive) | -134% (inactive) | 96.6% | 0.978 | -1.13 | -0.507 | 20.2% (inactive) | -0.498 (inactive) | 4.9e-06 (inactive) | 0.00604 (inactive) | 130% (active) | – | – | –
O=C1C2ON(c3ccccc3)C(c3ccncc3)C2C(=O)N1c1ccc(Br)cc1 (configuration not stated) | 360 | -2.3% (inactive) | -22.2% (inactive) | 148% | -0.515 | -1.17 | -0.44 | 12.3% (inactive) | -0.414 (inactive) | -0.000135 (inactive) | 0.00415 (inactive) | 24.8% (inactive) | – | – | –
COC(=O)C1=C(C)NC(C)=C(C(=O)OC)C1c1ccccc1[N+](=O)[O-] | 548 | -5.5% (inactive) | -80.3% (inactive) | 116% | 1.16 | 0.789 | -0.998 | 13.3% (inactive) | -0.461 (inactive) | -1.4e-05 (inactive) | 0.00935 (inactive) | -13.6% (inactive) and -16.5% (inactive) | inactive | 12.4% (inactive) | 13.4% (inactive)
Oc1ccccc1-c1nc(NCCN2CCOCC2)c2ccccc2n1 | 268 | -6.5% (inactive) | 14.7% (inactive) | 96.7% | 0.138 | 3.56 | -0.549 | 1.6e-07% (inactive) | -0.423 (inactive) | -3.4e-05 (inactive) | 0.00504 (inactive) | 62.5% (active) | – | – | –
CC1(C)CC(NC(=O)C23CCC(C)(/C(=N/O)C2)C3(C)C)CC(C)(C)N1 (configuration not stated) | 378 | -8.3% (inactive) | -45.2% (inactive) | 179% | -1.2 | 0.0129 | 1.59 | -14% (inactive) | -0.399 (inactive) | -0.000147 (inactive) | 0.00577 (inactive) | -6.59% (inactive) | – | – | –
COc1ccc(/C(O)=C2/C(=O)C(=O)N(CCN3CCOCC3)C2c2ccccn2)cc1OC (configuration not stated) | 409 | -7.4% (inactive) | -125% (inactive) | 158% | 1.75 | -1.41 | 1.12 | 15.8% (inactive) | -0.419 (inactive) | -9.3e-05 (inactive) | 0.00847 (inactive) | 6.74% (inactive) | – | – | –

Reference: PubChem BioAssay
